# Measurements: PubChem BioAssay AID1851 (National Center for Advancing Translational Sciences (NCATS), 2009)
# Hit rate of the full screen: of about 16,000 compounds, about 5,100 (32%) were called active. Roughly 25% stayed inconclusive and do not appear here. The list shows a part of the results. Unmarked numbers belong to inactive results. The call rests on the fitted dose curve; in most records, active means well fitted curve in the direction sought with a large enough effect; inconclusive means small, poorly fitted or top-dose-only effect, or effect the other way; inactive means no such curve, though single readings can be large or run the other way.
# Biological target: Cytochrome P450 3A4 (Homo sapiens) (UniProt P08684)
# Test: Cytochrome panel assay with activity outcomes
# Details: recombinant CYP, pro-luciferin dealkylation, luminescence, p450-cyp3a4; series mostly up to 57.1 µM; activity, negative = inhibition: at the top concentration
# On the % scale 0 is the no-effect control and ±100 the full control effect.
# Sequence of Cytochrome P450 3A4 (Homo sapiens) (P08684 whole entry, looked up): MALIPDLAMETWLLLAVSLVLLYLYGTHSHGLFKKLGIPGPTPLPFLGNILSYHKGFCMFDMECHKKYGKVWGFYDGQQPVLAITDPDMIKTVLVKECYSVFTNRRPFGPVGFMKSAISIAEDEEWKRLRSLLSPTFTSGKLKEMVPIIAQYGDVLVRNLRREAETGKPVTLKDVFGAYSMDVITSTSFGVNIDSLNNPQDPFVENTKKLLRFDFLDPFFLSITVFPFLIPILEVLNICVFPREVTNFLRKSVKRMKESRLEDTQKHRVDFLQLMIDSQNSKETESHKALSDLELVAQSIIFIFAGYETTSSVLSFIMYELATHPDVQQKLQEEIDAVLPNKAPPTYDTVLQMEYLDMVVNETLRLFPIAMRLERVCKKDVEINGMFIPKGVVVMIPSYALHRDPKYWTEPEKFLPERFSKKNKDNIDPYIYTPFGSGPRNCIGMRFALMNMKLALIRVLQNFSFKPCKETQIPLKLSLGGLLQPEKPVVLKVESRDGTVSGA
Compound,"activity, negative = inhibition",AC50
Cc1noc(C)c1C(=O)N1CCC2(CCCN(C(=O)NC(C)C)C2)CC1,-6.25%,
CC(=O)NC1=NN(c2ccccc2)C(=O)C1,-7.33%,
Cc1noc(C)c1-c1ccc2ncnc(N(C)Cc3ccco3)c2c1,,25.1 µM (active)
Cc1c(NC(=O)Cn2ccc([N+](=O)[O-])n2)c(=O)n(-c2ccccc2)n1C,8.95%,
O=C(Oc1ccccc1[N+](=O)[O-])c1cccnc1,-15.4%,
C/C(Cn1nc([N+](=O)[O-])cc1C)=N\NC(=O)c1ccc(O)cc1O,-3.84% [at 2.29 µM],
Cc1ccc(S(=O)(=O)n2c3ccccc3c3nnc(C(=O)c4ccccc4)nc32)cc1,,3.98 µM (active)
CCCCn1c(SCC(=O)N2CCCC2)nc2c1c(=O)n(C)c(=O)n2C,,17.8 µM (active)
Cc1noc(C)c1-c1nc(Nc2ccccc2)c2ccccc2n1,,6.31 µM (active)
Cc1cccc2c1Oc1ccccc1[C@@H]2NC(=O)c1ccc([N+](=O)[O-])cc1,-14% [at 11.4 µM],
Cc1cc(OC(=O)c2ccccc2Br)cc(=O)n1C,-13.2% [at 11.4 µM],
Cc1ccc(S(=O)(=O)N[C@H](CO)C(=O)O)cc1,-3.82% [at 11.4 µM],
CCOC(=O)c1c(NC(=O)c2c(C)noc2C)sc2c1CCCCC2,-8.22%,
Cc1cc(C)c(C#N)c(Oc2ccc(F)cc2)n1,,8.91 µM (active)
COc1cccc(NC(=O)COC(=O)c2c3c(nc4ccccc24)CCC(C)C3)c1 (stereo not drawn),,3.55 µM (active)
CCCS(=O)(=O)N1CCCC(C(=O)NCCCN2CCN(c3cccc(Cl)c3)CC2)C1 (stereo not drawn),-22.1%,
O=C(O)[C@H]1[C@H](C(=O)O)[C@H](C(=O)O)C[C@@H]1C(=O)O,-3.42% [at 11.4 µM],
C[C@]12CC[C@H]3c4ccc(OC[C@H]5CO5)cc4CC[C@H]3[C@H]1CC[C@@H]2O,11.8% [at 11.4 µM],
COc1ccc(/C=C2\CCCC3C2=NN(C(=O)c2ccco2)C3c2ccc(OC)c(OC)c2)cc1OC (stereo not drawn),,7.94 µM (active)
COc1cccc(CSCC(=O)O)c1,-5.22% [at 11.4 µM],
COc1ccc(COc2ccsc2C(=O)Nc2ccc(Cl)c(Cl)c2)cc1,,7.08 µM (active)
Cc1cc2c(nc1C)CCCCN2C[C@H](C)O/N=C\[C@@H](C)[C@H](OCc1ccccc1)C(C)C,,3.98 µM (active)

Compound,"activity, negative = inhibition",AC50
Cc1ccc(NC(=O)Nc2nc(-c3ccc(C)s3)cs2)cc1,-0.444% [at 2.29 µM],
CC(C)=NOCc1ccc(-c2cc(-c3ccccc3)no2)cc1,5.94% [at 11.4 µM],
COc1ccc(/C=C(\C#N)C(=O)NCC2CCCO2)cc1OC (stereo not drawn),13.9%,
Cc1ccccc1-c1nc(N2CCN(C)CC2)c2ccccc2n1,,20 µM (active)
CC(C)CCn1nnnc1C(c1ccc(F)cc1)N1CCN(C(=O)c2ccco2)CC1 (stereo not drawn),,7.94 µM (active)
COCC(=O)N1CCC2(CCCN(C(=O)Nc3ccccc3)C2)CC1,-18.9%,
O=C1CC(=O)C(n2cncn2)C(c2cccc(Cl)c2)C1 (stereo not drawn),,0.501 µM (active)
O=C(/C=C/c1cccc([N+](=O)[O-])c1)NCCN1CCOCC1,-20.8%,
Cc1ccc(S(=O)(=O)ON=C2CCN(S(=O)(=O)c3ccccc3)CC2)cc1,9.52%,
CCCCNC(=O)CCn1c(=S)[nH]c2cc3c(cc2c1=O)OCO3,,3.98 µM (active)
O=C(O)CN(CCN(CC(=O)O)CC(=O)O)CC(=O)O.[Mn],1.35% [at 11.4 µM],
Cc1ccc2c(c1)nnn2C1CCN(S(=O)(=O)c2ccc(C(=O)N3C(C)CCCC3C)cc2)CC1 (stereo not drawn),,1.41 µM (active)
CCCCCCc1nc2ccccc2c(=O)n1NC(=O)c1c(O)c2c(n(CC(C)C)c1=O)CCCC2,10% [at 2.29 µM],
Cc1cccc(CNc2ncncc2-c2cccc(C#N)c2)c1,,0.2 µM (active)
CCOC(=O)c1ccccc1Oc1c(F)c(F)nc(NCCO)c1F,-28.7%,
CN(Cc1cc(C(C)(C)C)cc(Br)c1O)Cc1cc(C(C)(C)C)cc(Br)c1O,-11.7% [at 11.4 µM],
CC(C)NC(=O)N1CCN(c2ccncc2S(=O)(=O)N2CCOCC2)CC1,-21.8% [at 2.29 µM],
Cc1ccc(S(=O)(=O)N2CCN(C(=O)c3ccccc3)C2C(C)C)cc1 (stereo not drawn),,2 µM (active)
Cc1nc2cc(NC(=O)CSc3nc4c(C)cccc4cc3C#N)ccc2s1,,2.82 µM (active)
O=C(CCN1C(=O)c2cccc3cccc(c23)C1=O)N1CCN(Cc2ccc3c(c2)OCO3)CC1,,1 µM (active)
CC(=O)N1CC2(CC2)CC1c1ccccc1 (stereo not drawn),-21.7%,
COC(=O)[C@H]1C[C@@H]1[C@H](NC(C)=O)c1ccccc1,-23.7%,

Compound,"activity, negative = inhibition",AC50
CC(Cc1ccccc1)C(=O)NCc1ccccn1 (stereo not drawn),-42.9%,
CCn1c(CC(C)C)n[nH]c1=S,18.3%,
Cn1cc(/C=C2/SC(=O)N(CC(=O)Nc3ccc4c(c3)OCO4)C2=O)c2ccccc21,,0.2 µM (active)
COc1cc(NC(=O)C2CCN(S(=O)(=O)c3cccc4nonc34)CC2)cc(OC)c1,,3.16 µM (active)
CCN(CC)CCCNC(=O)CC1Sc2ccccc2NC1=O (stereo not drawn),6.35%,
CN(C)C(=O)c1ccc(-c2cc(NCc3ccccc3)ncn2)cc1,-5.09%,
COc1ccc(O[C@H]2C=C[C@@H](c3ccccc3)O[C@H]2COC(=O)CC/C(C)=N\O[C@@H](C)c2cn([C@H]3COC[C@H]3O)nn2)cc1,,3.98 µM (active)
CCOc1ccc(N(C(=O)/C=C/C(=O)Nc2cc(C)on2)C(C(=O)NC2CCCC2)c2ccccc2C)cc1 (stereo not drawn),,0.891 µM (active)
Cc1nn(Cc2ccc([N+](=O)[O-])cc2)c(=O)n1-c1cccc(F)c1,4.03%,
COc1cc(C)nc(N2CCCC(C(=O)Nc3cc(Cl)ccc3OC)C2)n1 (stereo not drawn),,7.08 µM (active)
COc1ccccc1CN1CCCC2(CCN(C(C)=O)CC2)C1,,inactive
O=C(NNc1cccc(Cl)n1)Nc1ccccc1Cl,,12.6 µM (active)
CC(=O)Nc1ccc(OCC(O)Cn2cnc3ccccc32)cc1 (stereo not drawn),,14.1 µM (active)
CCS(=O)(=O)Nc1ccc(C2=NN(C(=O)c3ccco3)C(c3ccc(C)cc3)C2)cc1 (stereo not drawn),,3.98 µM (active)
O=C(O)/C=C\C(=O)Nc1cccc2c1-c1ccccc1C2=O,-10.9% [at 11.4 µM],
CN1CCN(NC(=O)c2cccc(F)c2)CC1,-1.37%,
O=c1c2ccccc2c(-c2ccccc2)nn1Cc1ccc(Cl)cc1,,17.8 µM (active)
COc1cccc(C2=CC(c3ccccc3)n3nnnc3N2)c1 (stereo not drawn),-0.453%,
CCC/C=C(\CCC)C(NS(=O)(=O)c1cccc2cccnc12)c1ccc(C(=O)OC)cc1 (stereo not drawn),,5.01 µM (active)
COc1cc(OC)c(NC(=S)Nc2cccc(C(C)=O)c2)cc1Cl,,5.01 µM (active)
Cc1cc(Br)ccc1NCc1ccccn1,,15.8 µM (active)
CN(C)c1ncc2nc(-c3ccc(F)cc3)c(=O)n(C3CC3)c2n1,-4.1%,

Compound,"activity, negative = inhibition",AC50
CC(=O)Nc1c2c3c(cccc3n(C)c1=O)C(=O)c1ccccc1-2,,17.8 µM (active)
CN(C)Cc1ccccc1-c1nc(NC2CC2)c2ccccc2n1,,15.8 µM (active)
CC(C)(CC(=O)Nc1ccccc1)C(=O)O,-5.79% [at 11.4 µM],
Cc1nc2c(C(=O)NCc3ccc4c(c3)OCO4)c[nH]n2c(=O)c1Cc1ccccc1F,,2.24 µM (active)
CCNC(=O)C/C(C)=N/NC(=O)C12CC3CC(CC(C3)C1)C2,18.8% [at 2.29 µM],
CC(=O)c1ccc(NC(=O)C2(c3ccccc3)CCOCC2)cc1,,inactive
COc1ccc2[nH]cc(CCNc3ccnc(-c4ccc(N(C)C)cc4)n3)c2c1,,5.01 µM (active)
CN1C(=O)C(CC(N)=O)N(NC(=O)c2ccc(Cl)cc2)C1=S (stereo not drawn),-10.7%,
O=[N+]([O-])c1ccc(S(=O)(=O)Cc2ccccc2)c2nonc12,-16.7% [at 11.4 µM],
CC(=O)NCCNc1ncnc2ccc(-c3ccc4c(c3)OCO4)cc12,,5.01 µM (active)
NS(=O)(=O)c1ccc(N=Nc2ccc[nH]c2=O)cc1,-13.7% [at 11.4 µM],
COc1cc2c(cc1NC(=O)Nc1ccccc1)oc1ccccc12,-27.3%,
O=C(CSCC(=O)OCn1nnc2ccccc2c1=O)Nc1ccc(Cl)cc1,,22.4 µM (active)
COc1cc(OC)c2c(c1)C(=O)c1cc(OC)cc(OC)c1C2=O,,3.55 µM (active)
CN(C)CCCc1c2ccccc2nc2ccc(Cl)cc12,-1.41% [at 11.4 µM],
COc1ccc(C(=O)CN2CCN(c3ccc(F)cc3)CC2)cc1OC,,28.2 µM (active)
Clc1ccccc1-c1cc(NCCN2CCOCC2)ncn1,22.9%,
CC(C)c1ccc2c(c1)C(c1ccc(N3CCOCC3)cc1)=NNC(c1cccs1)=N2,9.44% [at 2.29 µM],
CC(C)CCNC(=O)Cc1ccccc1[N+](=O)[O-],-33.7%,
CC(=O)NC1C(OCCOc2ccc(Cl)cc2Cl)OC(COC(C)=O)C(OC(C)=O)C1OC(C)=O (stereo not drawn),,14.1 µM (active)
C=CCNC(=S)Nc1ccc2nc(C)c(C)nc2c1,,15.8 µM (active)
COc1ccc(-n2c(=O)c(-c3ccc(Cl)cc3)nc3cncnc32)cc1,,15.8 µM (active)
